POLK inh = DNA polymerase kappa (human) inhibition | Potency, µM (series often up to 107 µM), for the others: top-dose activity, negative = inhibition, most hits filed as inhibitors | actives 0.53% (n = 400,000) | purified Pol kappa, fluorescent DNA synthesis assay, 10 min; also: potency is read from the fitted curve at half-maximal effect; % is scaled to controls: 0 for no effect and ±100 for the full control effect
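Here, compound and 10 nM enzyme are combined for 15 min at room temperature; adding 50 nM substrate (final) starts DNA synthesis, tracked by fluorescence at 0 and 10 min against buffer-only wells.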
POLH inh = blocks human DNA polymerase eta activity; Q9Y253; recombinant Pol eta, fluorescent DNA replication assay; Potency, µM (series often up to 114 µM), for inactives: at the highest dose activity change, negative = inhibition, most hits filed as inhibitors; actives 1.2% (n = 390,000); AID 588591; also: potency is read from the fitted curve at half-maximal effect; % is scaled to controls: 0 for no effect and ±100 for the full control effect
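Pol eta (10 nM) was preincubated with compounds for 15 min at room temperature, after which fluorescent replication substrate (50 nM final) was added to start the reaction. Fluorescence was read kinetically at 0 and 10 min.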
WRN helicase inh = inhibitors of human WRN helicase; actives 0.46% (n = 360,000); AID 651768; WRN helicase unwinding, fluorescent forked duplex, kinetic; Potency, µM (highest dose often 114 µM), for the others: at the top dose activity change, negative = inhibition, most hits filed as inhibitors; also: potency is read from the fitted curve at half-maximal effect; % is scaled to controls: 0 for no effect and ±100 for the full control effect; nearly all actives have a fitted effect of over 55% in size
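Kinetic red-fluorescence monitoring (525/598 nm) tracks WRN helicase activity after 100 nM fluorophore-quencher forked duplex and 2 mM ATP are added to 20 nM enzyme pretreated 15 min at room temperature with compound.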
POLI inh = DNA polymerase iota (human) inhibition | Q9UNA4 | Pol iota fluorescent replication assay, 10 min | Potency, µM (doses to about 115 µM), inactives show at the highest dose activity, negative = inhibition, hits mostly inhibitors | actives 1% (n = 390,000) | AID 588590; also: potency is read from the fitted curve at half-maximal effect
Target sequence (Q9UNA4 whole entry, looked up): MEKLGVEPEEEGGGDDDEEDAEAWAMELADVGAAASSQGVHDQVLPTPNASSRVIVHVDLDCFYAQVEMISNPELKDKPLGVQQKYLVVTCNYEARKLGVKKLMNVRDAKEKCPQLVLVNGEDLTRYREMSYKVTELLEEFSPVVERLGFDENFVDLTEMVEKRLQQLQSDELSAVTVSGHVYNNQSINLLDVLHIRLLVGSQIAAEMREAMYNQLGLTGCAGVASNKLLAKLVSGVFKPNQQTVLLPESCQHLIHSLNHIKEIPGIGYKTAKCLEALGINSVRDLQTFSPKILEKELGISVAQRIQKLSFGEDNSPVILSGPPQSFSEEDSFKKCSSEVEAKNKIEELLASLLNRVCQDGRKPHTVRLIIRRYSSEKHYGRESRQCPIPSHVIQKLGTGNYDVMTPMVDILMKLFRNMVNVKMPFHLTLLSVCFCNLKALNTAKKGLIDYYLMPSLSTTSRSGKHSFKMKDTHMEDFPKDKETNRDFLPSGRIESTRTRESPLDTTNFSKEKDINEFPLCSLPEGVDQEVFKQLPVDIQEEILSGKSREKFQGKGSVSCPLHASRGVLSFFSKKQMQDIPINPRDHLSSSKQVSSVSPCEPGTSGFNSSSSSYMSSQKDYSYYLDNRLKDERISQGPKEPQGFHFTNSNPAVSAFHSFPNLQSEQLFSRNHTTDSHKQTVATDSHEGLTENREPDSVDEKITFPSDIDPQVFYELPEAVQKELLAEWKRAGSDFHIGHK
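Fluorescent replication assay read twice, at 0 min and 10 min after adding 50 nM (final) substrate. Enzyme (10 nM) and compounds were first incubated 15 min at room temperature; enzyme-free buffer wells were negative controls.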
PI5P4K alpha inh = blocks human PI5P4K alpha kinase activity; AID 652105; actives 1.2% (n = 330,000); P48426; max response, %; PI5P4Kalpha enzyme, ADP-Glo luminescence, 60 min; active compounds read low; active = max response of -50% or lower; inconclusive = between -30% and -50%; inactive = -30% or higher; also: value at the top dose of about 77 µM; % is scaled to controls: 0 for no effect and ±100 for the full control effect
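Reactions run in 0.038 M HEPES pH 7.4, 0.28 mM EGTA, 0.1% CHAPS and 5% DMSO, with PI5P4Kalpha, substrate, compound and 5 microM ATP final, one hour at room temperature. Readout is ADP-Glo luminescence.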
Pol beta inh = inhibitors of human DNA polymerase beta | P06746 | Pol beta primer extension/strand displacement, fluorescence kinetic | Potency, µM (highest dose often 114 µM), for the others: top-dose activity change, negative = inhibition, actives largely listed as inhibitors | actives 1.3% (n = 340,000) | AID 485314; also: potency is read from the fitted curve at half-maximal effect; % is scaled to controls: 0 for no effect and ±100 for the full control effect
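Reaction started by 50 nM substrate onto compound-treated Pol beta (10 nM, 15 min preincubation, room temperature); plates read at 0 min and 10 min. Normalized concentration-effect data fitted by four-parameter Hill equation.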
Active calls of the source: *; ? = inconclusive; . = no result shown; [ ] = remark or other dose. The list is not random: actives were taken first. Their share in the collection is about 2.8%. Unless noted, calls follow the shape of the dose curve; as a rule, active = well fitted curve in the direction sought with a large enough effect; inconclusive = small, poorly fitted or top-dose-only effect, or another doubt; inactive = no such curve, though single readings can be large; an effect the other way counts as inactive or inconclusive.

SMILES	POLK inh	POLH inh	WRN helicase inh	POLI inh	PI5P4K alpha inh	Pol beta inh
CN(C)c1ccc(/C=C2\SC(=O)N(CCc3nnc(N)s3)C2=O)cc1	-18%	-11%	-12%	50µM*	?	?
CC(C)c1ccc(C(=O)Nc2ccc(-c3nc4ccccc4s3)c(Cl)c2)cc1	8%	-10%	.	-5%	.	9%
Cc1ccc(C(=O)O/N=C(\N)c2ccccn2)cc1C	-1%	6%	-9%	93%	-1	25%
O=C1C([N+](=O)[O-])=C(O)c2cccc3cccc1c23	.	.	.	.	.	11µM*
O=C(O)c1ccccc1NS(=O)(=O)c1cccc(-n2sc3ccccc3c2=O)c1	-35%	50µM*	11µM*	25µM*	-97*	?
CN(/N=C/c1ccc(-c2ccc([N+](=O)[O-])cc2)o1)c1ccccc1	-6%	-9%	-2%[57.1 µM]	40%	10	23%
CC(C)n1cc(/C=N/Nc2ccc(Cl)c(C(=O)O)c2)c2ccccc21	.	.	.	.	.	32µM*
COc1ccc(CN2CCNC(=O)C2CC(=O)NCC(C)(C)N2CCOCC2)cc1C (stereo unspecified)	-5%	-8%	-6%	18%	2	2%
CCN(CCCNC(=O)c1cc2c(=O)n(C)c3ccccc3c2s1)Cc1ccccc1	-29%	-5%	.	?	.	-15%
CC(=O)Nc1ccc(NC(=O)c2cc(S(=O)(=O)N3CCCCC3)ccc2C)cc1	-6%	-13%	1%	?	-2	.
O=C(O)c1ccc(NC(CSCc2ccc(F)cc2)C(=O)O)c([N+](=O)[O-])c1 (stereo unspecified)	-15%	-1%	-2%	79µM*	.	3%
Cc1csc(SCC(=O)Nc2sc3c(c2C#N)CCC3)n1	-29%	?	-21%	?	?	20µM*
Cc1[nH][nH]c(=O)c1C(c1ccc(-c2ccc(F)cc2)o1)c1c(C)[nH][nH]c1=O	-9%	-25%	11%	7.1µM*	4	?
COc1ccc(NC(=O)CSc2nc(O)cc(=O)[nH]2)c(OC)c1	1%	-8%	-2%	2%	-7	-30%
C#CCNC(=O)C1=C[C@H](c2ccc(C#C)cc2)C[C@H](OCc2ccc(CO)cc2)O1	?	45µM*	-12%	?	-59*	.
Oc1c(Br)cc(Br)c2cccnc12	9%	-17%	2%	82%	-22	.
CCOC(=O)C1=C(CSc2nc3c(cc2C#N)CN(C)CC3)OC(N)=C(C#N)C1c1ccncc1 (stereo unspecified)	?	?	-29%	32µM*	-10	?
O=C(OCC1CCCO1)c1ccc2c(c1)N(Cc1cccc(Cl)c1)C(=O)c1ccccc1S2(=O)=O (stereo unspecified)	-1%	-21%	.	10%	.	1%
CCOC(=O)c1ccc(NC(=O)c2cc3c(n(-c4ccc(C)cc4)c2=O)CC(C)(C)CC3=O)cc1	89µM*	-19%	.	?	.	-4%
COc1cc(/C=N/Nc2ccccn2)ccc1O	-10%	-15%	9%	29%	1	-14%
CCOC(=O)c1noc2nc(C)n(CC(=O)Nc3ccc(OC)c(Cl)c3)c(=O)c12	4%[60.1 µM]	-9%	.	10%	.	20µM*
CCn1c(SCC(=O)N/N=C/C(C)=C\c2ccco2)nnc1-c1ccccc1	?	?	-5%[11.6 µM]	45µM*	-23	28µM*
Cc1cc(N(C)C)ccc1/C=C/c1ccnc2ccccc12	-2%	.	.	9%	.	.
Cc1ccc(CN2CC(C(=O)Nc3cc(S(C)(=O)=O)ccc3Cl)CC2=O)cc1 (stereo unspecified)	-17%	?	-3%[57.1 µM]	-10%	-24	14µM*
CCOc1ccccc1Nc1sc(C(=O)c2ccc(Cl)cc2)c(N)c1S(=O)(=O)c1ccccc1	0%[60.1 µM]	-23%	.	24%	.	4%
O=C(NCC(c1cccs1)S(=O)(=O)c1cccs1)c1ccc(Cl)cc1 (stereo unspecified)	-16%[60.1 µM]	-21%	.	29%	.	0%

Screening data as filed in PubChem BioAssay.
